# FLuc counter: firefly luciferase modulation, counter-screen for miR-21 project. P08659. purified FLuc, Km substrates, luminescence inhibition. Potency, µM (doses to about 57.5 µM), for the others: at the highest dose activity change, negative = inhibition, usual class: inhibitors. 360,000 tested, 6.9% active. AID 588342;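 note: plate controls were vehicle for no effect and reference inhibitor for full effect; nearly all actives have a fitted effect of over 55% in size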
# Target sequence (P08659 whole entry, looked up): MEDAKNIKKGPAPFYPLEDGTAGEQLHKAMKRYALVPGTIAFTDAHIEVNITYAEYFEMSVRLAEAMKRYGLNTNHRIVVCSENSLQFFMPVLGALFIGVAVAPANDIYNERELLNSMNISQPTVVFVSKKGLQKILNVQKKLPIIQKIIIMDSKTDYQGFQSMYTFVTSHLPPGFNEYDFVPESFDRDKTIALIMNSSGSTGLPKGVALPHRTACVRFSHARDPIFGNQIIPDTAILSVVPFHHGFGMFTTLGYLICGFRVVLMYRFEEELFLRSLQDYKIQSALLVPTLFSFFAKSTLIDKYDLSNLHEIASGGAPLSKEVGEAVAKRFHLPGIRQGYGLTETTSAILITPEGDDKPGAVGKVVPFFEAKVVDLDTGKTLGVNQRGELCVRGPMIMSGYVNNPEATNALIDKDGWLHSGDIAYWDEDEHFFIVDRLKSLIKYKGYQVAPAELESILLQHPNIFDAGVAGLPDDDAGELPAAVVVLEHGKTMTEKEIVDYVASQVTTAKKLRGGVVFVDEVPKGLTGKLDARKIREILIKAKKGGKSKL
#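 Purified P. pyralis luciferase, 10 nM final, with Km-level 10 uM D-luciferin and 10 uM ATP in 50 mM Tris acetate pH 7.5, 10 mM Mg acetate, 0.01% Tween-20, 0.05% BSA; 6-point qHTS titration about 60 µM downward; luminescence read.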
# ELG1 DNA repair: blocks ELG1-dependent DNA repair in HEK293T cells | HEK293T ELG1-luciferase reporter, luminescence, 16 h; DNA damage induced by 5-fluorouridine | Potency, µM (series often up to 46.1 µM), inactives show at the highest dose activity change, negative = inhibition, actives largely listed as inhibitors | 330,000 tested, 2.3% active | AID 504467; note: % is set by controls: 0 for no effect and ±100 for the full control effect; nearly all actives have a fitted effect of over 55% in size
#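 Quantitative HTS, concentration-response format. 2,000 cells/well co-treated with 5-fluorouridine and compound, 16 hr in 5% CO2 at 37 °C; ONE-Glo luminescence read after 30 min.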
# ELG1 genotox: inducers of genotoxicity in HEK293T ELG1-luciferase cells | Potency, µM (titrated, usually from 46 µM), without a hit: at the highest dose activity change, positive = activation, usual class: activators | AID 504466 | 330,000 tested, 1.3% active | HEK293T ELG1-luciferase reporter, luminescence, 16 h; note: % of control where 0% means no effect; nearly all actives have a fitted effect of over 60% in size
#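 Step 1: seed 2,000 HEK293T ELG1-luciferase cells per well. Step 2: add compound or DMSO, incubate 16 hr at 37 °C. Step 3: ONE-Glo, 30 min at room temperature, read luminescence.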
# SMN2 splice enh: SMN2 splice variant enhancement; Potency, µM (series often up to 46.1 µM), without a hit: top-dose activity change, positive = activation, hits mostly activators; AID 1458; HEK293 SMN2-luciferase splicing reporter, luminescence, 30-36 h; 210,000 tested, 2.8% active; note: % of control where 0% means no effect; nearly all actives have a fitted effect of over 55% in size
#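 HEK293 cells carry an SMN2 […]–luciferase reporter in which exon 7 inclusion puts luciferase in frame. Cells were plated 10-12 h before compound addition, then incubated 30-36 h at 37C. ONE-Glo luminescence was read; sodium butyrate at 4.5 mM final served as control.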
# NPC1 promoter act: activators of NPC1 promoter | Potency, µM (titrated, usually from 9.22 µM), for the others: at the top dose activation, hits mostly activators | 320,000 tested, 2.4% active | AID 485313 | Huh7 NPC1 promoter luciferase reporter, 24 h; note: % of control where 0% means no effect; nearly all actives have a fitted effect of over 60% in size
#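 Compounds in DMSO were transferred onto Huh7 NPC1-luciferase reporter cells pre-incubated 2 h; after 24 h at 37 °C, Amplite reagent was dispensed and luminescence recorded 10 min later.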
# Rab9 promoter act: Rab9 promoter activation; Huh7 Rab9 promoter-luciferase reporter, luminescence, 24 h; Potency, µM (series often up to 9.22 µM), for inactives: at the top dose activation, negative = inhibition, actives largely listed as activators; 320,000 tested, 2.8% active; note: % of control where 0% means no effect; nearly all actives have a fitted effect of over 60% in size
#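 Quantitative HTS format; Huh7 Rab9-luciferase reporter cells (1500/well) receive compound 2 h post-plating, incubate 24 h at 37 °C, then get luciferase reagent for 10 min before luminescence reading.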
# * = called active by the depositor; ? = inconclusive; . = no result shown; [ ] = remark or other dose. Sampled rows, rich in hits. Any-hit rate of the full collection: about 9.2%. Calls come from the whole dose curve; as a rule, active = well fitted curve in the direction sought with a large enough effect; inconclusive = small, poorly fitted or top-dose-only effect, or another doubt; inactive = no such curve, though single readings can be large; an effect the other way counts as inactive or inconclusive. Potency is the fitted concentration of half-maximal effect.
SMILES,FLuc counter,ELG1 DNA repair,ELG1 genotox,SMN2 splice enh,NPC1 promoter act,Rab9 promoter act
O=C(/C=C/c1ccccc1)Nc1ccc(N2CCCCC2)cc1,?,?,?,?,?,4µM*
CCc1ccc(C2=NN(C(=O)OC)C(O)(C(F)(F)F)C2)cc1 (stereo not given),2.7µM*,?,?,-2%,0.45µM*,0.63µM*
CCCCn1c(=O)[nH]c2nc3cc(N)ccc3nc2c1=O,-26%,?,17%,?,?,3.2µM*
COc1ccc(OCC(=O)Nc2ccc3c(c2)CCC3)cc1,.,19%,-1%,.,-6%,16%
Cc1ccc(NC(=O)N/C=C/c2ccco2)cc1C,11µM*,?,0%,-3%,27%,18%
Cc1nn(C)c(C)c1CCC(=O)N1CCCC(C(=O)c2cccc(OC(C)C)c2)C1 (stereo not given),-13%,-6%,0%,.,8%,1%
Cn1c(C(=O)NCCc2ccccc2)cc2c(=O)n3ccccc3nc21,-7%,.,.,.,.,.
O=C(CCc1nnc2n(Cc3ccccc3)c(=O)c3ccccc3n12)NCCN1CCOCC1,2%,-1%,3%,.,1%,2%
CCNC(=O)COC(=O)c1cc(C)nc2ccccc12,0%,1%,0%,3%,-7%,-5%
COc1ccc(F)cc1S(=O)(=O)NCCc1csc(-c2ccc(Cl)cc2)n1,1%,.,.,.,.,.
C=CCn1c(COc2ccc(OC)cc2)nc2ccccc21,17µM*,?,?,.,?,?
COC(=O)[C@H]1C[C@@H]1[C@H](N)c1ccccc1,2%,8%,1%,-13%,-2%,0%
COc1ccc(-c2nc(SCC(=O)Nc3cc(C)on3)n[nH]2)cc1,21µM*,-17%,11%,-11%,0%,1%
COc1ccc(OC)c(NC(=O)c2cc(OC(C)=O)cc(C(=O)Nc3cc(OC)ccc3OC)c2)c1,3%,?,-16%,.,-10%,-12%
CC(C)(C)C(=O)Nc1ccc(C(=O)N/N=C/c2ccccc2OC(=O)c2ccc(Cl)cc2)cc1,-10%,18µM*,0%,-82%,-11%,-20%
COc1ccc(/C=C2\N=C(c3ccccc3Cl)NC2=O)cc1,1.7µM*,?,4%,.,-30%,-16%
CCc1ccc(-c2cc(C(=O)NCCCn3ccnc3)c3ccccc3n2)s1,4.8µM*,?,?,-1%,6%,20%
O=C(NCCC(=O)N1CCCCCCC1)c1ccc(Cl)cc1,7%,?,6%,.,0%,0%
CCC(=O)Nc1ccc(-c2nnc(-c3ccccc3)o2)cc1,0.95µM*,?,?,.,0.32µM*,0.32µM*
CCc1ccc(-n2c(=O)c3sc4ccccc4c3n(CC(=O)N3CCCC3)c2=O)cc1,2%,.,.,18%,.,.
Cc1nnc(SCC(=O)Nc2c(Cl)cccc2Cl)n(N)c1=O,0%,3%,1%,.,0%,-2%
CC(C)(CN1CCCC1)NS(=O)(=O)c1ccccc1,1%,9%,0%,.,-7%,0%
Cc1ccc(NC(=O)COc2ccc3oc4c(c3c2)CCCC4)nc1,10%[2.3 µM],12%,3%,0%,0%,-1%
Cc1ccc2cccc(NC(=O)c3ccc(-c4cccc(Cl)c4Cl)o3)c2n1,0%,.,.,6%,.,.
CC(C)(C)C(=O)Cn1ncc(N2CCOCC2)c(Br)c1=O,-2%,?,9%,7%,7%,26%
SMILES,FLuc counter,ELG1 DNA repair,ELG1 genotox,SMN2 splice enh,NPC1 promoter act,Rab9 promoter act
Cc1ccc(-c2ccc(CO)o2)cc1N,-18%,?,-19%,-47%,8%,-9%
COc1cccc(-c2nn(-c3ccccc3)cc2CO)c1,13µM*,.,.,6%,.,.
COCCNC(=O)/C(C#N)=C/c1ccc2c(c1)OCO2,?,?,13%,.,3%,17%
CC1(C)CC(=O)/C(=N/Nc2ccc(Cl)cc2)CO1,6.7µM*,?,?,.,1.8µM*,1.8µM*
CCn1cc(S(=O)(=O)c2cc(C)cc(C)c2)c(=O)c2cc(F)c(N3CCC(C)CC3)cc21,-10%,.,.,.,.,.
CCOC(=O)CNC(=O)c1ccc(C)cc1,13µM*,9%,10%,10%,0%,2%
CCOc1cc(/C=C(\C#N)C(=O)Nc2ccccn2)ccc1O,17µM*,5%,9%,.,-7%,1%
O=C(Nc1ccc(N2CCOCC2)cc1)c1cc2ccccc2o1,5.4µM*,?,?,2.8µM*,3.5µM*,1.8µM*
COc1ccccc1C(=O)Nc1ccc(Br)cc1C,17µM*,?,10%,.,?,?
COc1ccc(/C=C2\C(=O)NC(=S)N2C(=O)c2ccc(F)cc2)cc1,12µM*,6%,-1%,-21%,-1%,-3%
CN(CC(=O)Nc1ccc2c(c1)OCO2)S(=O)(=O)c1cccs1,17µM*,?,?,.,?,?
Cn1cc(/C=N/NC(=O)c2cccc([N+](=O)[O-])c2)c2ccccc21,-2%,?,?,2%,7%,-10%
CN(C)S(=O)(=O)N1CCc2ccc(NC(=O)c3ccc(C(F)(F)F)cc3)cc2C1,4.8µM*,9.2µM*,5%,.,-13%,-25%
Cc1cccc(-n2ncc3c(N4CCOCC4)ncnc32)c1,0.54µM*,?,?,-68%,0.35µM*,0.35µM*
CCOC(=O)COc1ccc(/C=C2/C(=O)NN(c3ccc(F)cc3)C2=O)cc1OC,?,56%,8%,.,-3%,0%
O=C(COc1ccc2ccccc2c1)Nc1nccs1,0.6µM*,?,?,.,0.5µM*,0.35µM*
COc1cccc(/C=C/C(=O)Nc2ccc3[nH]c(=O)[nH]c3c2)c1,9.5µM*,-19%,-1%,?,-1%,15%
O=C(Nc1ccncc1)c1cccs1,3%,?,-1%,14%,-1%,3%
COc1ccc(CC(=O)NCc2nc3cccnc3n2Cc2ccc(C)cc2)cc1OC,-1%,.,.,.,.,.
COC(=O)c1c(-c2ccsc2)sc2ccc(-c3cc(OC)c(OC)c(OC)c3)cc12,.,9.2µM*,-5%,.,.,.
Cc1cc(C)c2[nH]c(C)c(CN3CCCCCC3)c(=O)c2c1,-1%,1%,0%,.,-1%,-8%
COc1cc2c(=O)n(CCC(=O)NCC3CCCO3)c(=O)n(CC(=O)Nc3ccc(C)cc3C)c2cc1OC (stereo not given),-1%,2%,-7%,2%,-1%,5%
